# Bioassay records as filed in PubChem BioAssay.
# Compounds with a hit are over-represented: about 3.5% of the library has one in this group of screens.
# FBW7 act – FBW7 E3 ligase activators, primary screen, biochemical, AlphaScreen, human; normalized activity (activation), % at 26.1 µM; 650,000 compounds, 0.13% hits; F-box/WD repeat-containing protein 7 (Homo sapiens), Q969H0; AlphaScreen FBW7–phospho-cyclin E peptide binding, activator screen; in the data active means normalized activity above about 1.9%;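 further: purified mutant Fbw7 with reduced substrate affinity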
# TEAD-YAP inh – TEAD-YAP interaction inhibition, primary screen, TEAD-YAP interaction inhibitor project, luminescence, HEK-TIYL cells. inhibition, % at 9.12 µM. TEAD-Gal4/YAP UAS-luciferase luminescence. 640,000 compounds, 1.4% hits; in the data active means inhibition above about 32%
# GPR151 activ – activators of human GPR151, primary screen, cell-based, PathHunter beta-arrestin, luminescence; activation, % at 11.2 µM; PathHunter beta-arrestin GPR151 cells; G-protein coupled receptor 151 (Homo sapiens), Q8TDV0; 650,000 compounds, 1% hits; in the data active means activation above about 4.9%
# Target sequence (Q8TDV0 whole entry, looked up): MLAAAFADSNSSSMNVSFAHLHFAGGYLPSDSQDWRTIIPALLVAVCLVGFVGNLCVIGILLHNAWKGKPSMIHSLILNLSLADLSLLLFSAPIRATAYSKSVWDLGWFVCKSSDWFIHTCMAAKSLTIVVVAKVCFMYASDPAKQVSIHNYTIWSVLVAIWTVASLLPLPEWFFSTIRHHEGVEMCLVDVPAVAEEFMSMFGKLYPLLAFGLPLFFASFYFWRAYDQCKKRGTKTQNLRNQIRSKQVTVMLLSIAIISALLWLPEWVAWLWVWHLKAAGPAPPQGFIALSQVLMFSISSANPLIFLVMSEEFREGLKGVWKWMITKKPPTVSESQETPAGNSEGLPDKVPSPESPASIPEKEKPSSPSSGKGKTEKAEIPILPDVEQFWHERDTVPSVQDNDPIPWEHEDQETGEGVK
# MITF primary – MITF inhibitors, primary screen, biochemical, AlphaScreen, human; inhibition, % at 2.6 µM; AlphaScreen MITF homodimerization, bead proximity signal; 650,000 compounds, 0.91% hits; AID 1259374, 2018; Microphthalmia-associated transcription factor (Homo sapiens), O75030; in the data active means inhibition above about 50%
# MITF confirm – MITF inhibitors, retest of hits, confirmation, biochemical, AlphaScreen, triplicate | inhibition, % at 2.6 µM | AID 1259372, 2018 | AlphaScreen MITF homodimerization, biotin/His-MITF beads | 4,700 compounds, 16% hits | shares compounds with MITF primary;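 active means inhibition above a cutoff derived from the DMSO control wells, cut at about 28% in these data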;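 further: inhibitors lower the bead chemiluminescence by keeping MITF from dimerizing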
# AlphaScreen DR – AlphaScreen optical interference compounds, dose response, counter-screen, biochemical, HTS | shares compounds with MITF primary | AlphaScreen optical interference counterscreen, cell-free | IC50, µM | 480 compounds, 6% hits; call rule not given here
# AlphaScreen intf2 – AlphaScreen optical interference compounds, counter-screen for MITF inhibitor project, biochemical, triplicate | shares compounds with MITF primary | LysRS AlphaScreen counterscreen, signal interference | inhibition, % at 2.6 µM | 4,700 compounds, 7.6% hits | AID 1259376, 2018;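 active means inhibition above a cutoff derived from the DMSO control wells, cut at about 30% in these data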
# Hits are given with their value; i = inactive; nt = not tested or not shown.
SMILES,FBW7 act,TEAD-YAP inh,GPR151 activ,MITF primary,MITF confirm,AlphaScreen intf2,others
O=C1N[C@@H](Cc2ccc(O)cc2)C(=O)N2CCN(C(=O)NC3CCCCC3)C[C@H]12,i,i,i,69.8,69.2,i,AlphaScreen DR=i
Cc1ccc(-c2nc3s/c(=C\c4cn(-c5ccccc5)nc4-c4ccc(Cl)cc4)c(=O)n3n2)cc1,i,i,i,i,nt,nt,
O=C(CNCCCN1CCOCC1)Nc1ccccc1N1CCOCC1,i,i,i,84,i,i,
CCOc1ccc(S(=O)(=O)Nc2ccccc2Br)c2cccnc12,i,i,i,i,nt,nt,
O=C(CNCCN1CCCCC1)Nc1ccccc1N1CCCCC1,i,i,i,85,i,i,
COc1ccc(NC(=O)C2(N(Cc3ccco3)C(=O)Cc3nc(N)n[nH]3)CCCCC2)cc1,i,i,i,i,nt,nt,
COc1ccccc1NC(=O)CNCCN1CCOCC1,i,i,i,86,i,i,
CCOC(=O)CN1C(=O)C2(C(C#N)=C(N)OC3=C2C(=O)CC(C)(C)C3)c2ccccc21 (stereo not given),i,i,i,i,nt,nt,
CCOc1ccc(NC(=O)c2cc([N+](=O)[O-])ccc2N2CCOCC2)cc1,i,i,i,i,nt,nt,
Cc1ccc(OCC(=O)Nc2ccccc2C#N)cc1C,i,i,i,i,nt,nt,
C=CCc1ccccc1OCCOCCNCCCOC,i,i,i,58.0,i,i,
O=C(c1csc(Nc2cccc3ccccc23)n1)N1CCCC1,i,i,i,77,i,i,
O=C1N[C@@H](Cc2cnc[nH]2)C(=O)N2CCN(C(=O)NC3CCCCC3)C[C@H]12,i,i,i,i,nt,nt,
CC(=O)Nc1nc(-c2cc(Cl)ccc2Cl)cs1,i,i,i,i,nt,nt,
Cc1cc(Nc2ccccc2)nc(Nc2ccc(-n3ccnc3)cc2)n1,i,i,i,i,nt,nt,
O=C(O)c1ccc(NC2OC(CO)C(O)C2O)cc1 (stereo not given),i,i,i,65.7,57.1,i,AlphaScreen DR=i
COc1ccccc1N1CCN(C(=O)CSc2nc3ccccc3c(=O)n2NC(=O)c2ccccc2)CC1,i,i,i,75,i,i,
C[C@@H](O)[C@@H]1NC(=O)[C@H]2CN(C(=O)NCc3ccccc3)CCN2C1=O,i,i,i,75.3,72.1,i,AlphaScreen DR=i
Cc1ccc(OCCOCCN2CCOCC2)c(Br)c1,i,i,i,75.4,i,i,
CCOC(=O)c1c(NC(=O)CN(C)C)sc2c1CCCCC2,i,i,i,i,nt,nt,
COC(=O)C1=C(C)OC(N)=C(C#N)C1c1ccccc1C(F)(F)F (stereo not given),i,i,i,i,nt,nt,
O=C(NC(=S)NCCc1ccccc1)c1cccc([N+](=O)[O-])c1,i,i,i,i,nt,nt,
CCOc1cc(CN2CCN(Cc3ccccc3C)CC2)ccc1OC,i,i,i,52,i,i,
O=C(N/N=C/c1ccc(Cl)c(Cl)c1)c1ccccc1O,i,i,i,i,nt,nt,
COc1ccc(CCNc2nc(-c3cccc(C(C)=O)c3)nc3c2ncn3-c2ccsc2)cc1,i,i,i,i,nt,nt,
SMILES,FBW7 act,TEAD-YAP inh,GPR151 activ,MITF primary,MITF confirm,AlphaScreen intf2,others
O=[N+]([O-])c1ccccc1OCCCn1cnc2ccccc21,i,i,i,60.1,i,i,
CC(=O)Oc1cn(-c2ccccc2)c2nc(C)n3c4ccccc4nc3c12,i,i,i,i,nt,nt,
COc1ccc(N2CCN(c3cc(NCCO)c([N+](=O)[O-])c4nonc34)CC2)cc1,i,i,i,i,nt,nt,
O=C(c1cccnc1)N1CCN(Cc2ccccc2C(F)(F)F)CC1,i,i,i,53.0,i,i,
CCN(CC)CCCOc1c(OC)cccc1OC,i,i,i,74.7,i,i,
Cn1c(-c2ccc(F)cc2)cnc1NCc1ccc(F)cc1,i,i,i,53,i,i,
COc1ccc(C2(C(=O)NC(C)c3nc(-c4cccnc4)n[nH]3)CCCCC2)cc1 (stereo not given),i,i,i,i,nt,nt,
CCOc1cc(CN2CCN(Cc3cc(OC)c(OC)c(OC)c3)CC2)ccc1OC,i,i,i,71,i,i,
O=C(CN1CCSCC1)N/N=C/c1cccc(C(F)(F)F)c1,i,i,i,56.1,i,i,
CC(NC(=O)CN(C)C1CCN(C)CC1)c1ccccc1 (stereo not given),i,i,i,59,i,i,
CCCOc1ccc(C(=O)NC(=S)Nc2cccnc2)cc1,i,i,i,i,nt,nt,
O=C1NC2(CCN(Cc3ccc(F)c(F)c3)CC2)Oc2ccccc21,i,i,i,i,nt,nt,
N#Cc1ccc(NC(=O)CN2CCN(S(=O)(=O)c3ccc4ccccc4c3)CC2)cc1,i,i,i,i,nt,nt,
CC(C(=O)Nc1ncn[nH]1)c1ccc([N+](=O)[O-])cc1 (stereo not given),i,i,i,i,nt,nt,
Brc1ccccc1CN1CCN(Cc2c[nH]c3ccccc23)CC1,i,i,i,58.6,i,i,
CCSc1ccc(-c2ccccn2)nn1,i,i,i,82.4,76.1,96.5,
O=C(CN1CCN(c2ccccc2F)CC1)NCCC1=CCCCC1,i,i,i,67.6,i,i,
C/C(=N\Nc1nc2ccccc2[nH]1)c1ccccc1Cl,i,i,i,i,nt,nt,
COC(=O)COc1cccc(/C=C2\Oc3cc(OC)ccc3C2=O)c1,i,i,i,i,nt,nt,
COc1cc(/C=N/NC(=O)c2ccc(C)nc2)cc(Br)c1O,i,i,i,i,nt,nt,
Cc1cc(F)c(F)cc1C(=O)N1CCN(c2cc(C)c([N+](=O)[O-])cc2F)CC1,i,i,i,i,nt,nt,
CC1CN(Cc2ccc(F)cc2F)CC(C)O1 (stereo not given),i,i,i,65,i,i,
O=C(Nc1ccccc1-c1ccccc1)Nc1cccn(Cc2ccccc2)c1=O,i,i,i,i,nt,nt,
CC(Nc1ccc(C(F)(F)F)cc1[N+](=O)[O-])C(=O)O (stereo not given),i,i,i,i,nt,nt,
N=C1SCC(=O)N1c1ncc(Cc2ccccc2)s1,i,i,i,59.4,i,42.6,
Cn1c(SCc2ccc(-c3ccccc3)cc2)nnc1-c1ccc(C(C)(C)C)cc1,i,i,i,i,nt,nt,
CCOC(=O)C1=C(C)NC(=S)NC1c1ccccc1OCC(=O)NCc1ccccc1 (stereo not given),i,i,i,i,nt,nt,
CCOC(=O)C1CCCN(CCC(=O)Nc2ccccc2OC)C1 (stereo not given),i,i,i,i,nt,nt,
O=C(Nc1ccc2oc(-c3cccc(F)c3)nc2c1)c1cccc(F)c1,i,i,i,i,nt,nt,
CC1CC(C)CN(C(=O)C(C)N(C)CC(=O)Nc2ccc(Cl)cc2)C1 (stereo not given),i,i,i,50.9,i,i,
